This is a sample that favours compounds with a hit; in the whole collection about 6.7% have one here.
KB-3-1 cytotox – KB-3-1 parental cell cytotoxicity. KB-3-1 viability, CellTiter-Glo ATP luminescence, 72 h. Potency, µM (highest dose often 46.1 µM), actives largely listed as cytotoxic. 400,000 compounds, 1.4% hits. AID 1347075; note: % is set by controls: 0 for no effect and ±100 for the full control effect; nearly all actives have a fitted effect of over 60% in size
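Cytotoxicity in the drug-sensitive parental line KB-3-1 was scored as loss of CellTiter-Glo luminescence following 72 h incubation with compound. Values come from curve fitting of normalized concentration-response data.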
MCF10A rereplic – inducers of DNA re-replication in MCF 10A breast cells; AID 624296; Potency, µM (highest dose often 46.1 µM), for inactives: at the highest dose activity, positive = re-replication, most hits filed as activators; 350,000 compounds, 2.9% hits; MCF 10A DNA re-replication, Hoechst nuclear intensity, 48 h; note: % of control where 0% means no effect; nearly all actives have a fitted effect of over 50% in size
PINK1 modulator – modulators of PINK1 expression. Potency, µM (top dose mostly 76.6 µM), inactives show at the highest dose activation (PINK1 increase), actives largely listed as activators. AID 624263. PINK1 immunofluorescence, high-content cytometry, 24 h. 410,000 compounds, 0.2% hits; active = well fitted activation curve with a large enough effect; inconclusive = small, poorly fitted or top-dose-only effect; cell line not stated here; note: % of control where 0% means no effect; nearly all actives have a fitted effect of over 65% in size
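Compound titrations (5 concentrations, 24 h) on a stable cell line; DMSO and CCCP controls. Endpoint: fixed-cell PINK1 immunofluorescence with mitochondrial, cell and nuclear markers, scanned by microplate cytometer.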
KB-V1 MDR tox – KB-V1 MDR subline cytotoxicity; AID 1347076; KB-V1 MDR cells viability, CellTiter-Glo, 72 h; 400,000 compounds, 3.4% hits; Potency, µM (top dose mostly 46.1 µM), most hits filed as cytotoxic; note: % is set by controls: 0 for no effect and ±100 for the full control effect; nearly all actives have a fitted effect of over 60% in size
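KB-V1 cells (P-gp-expressing MDR subline of KB-3-1) in phenol-red-free DMEM with 10% FBS were exposed to library compounds over a concentration series for 72 h at 37 degrees C. Viability read by CellTiter-Glo luminescence; concentration-effect curves fitted after normalization.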
SW480 rereplic – inducers of DNA re-replication in SW480 colon cancer cells. SW480 DNA re-replication, Hoechst DNA content imaging, 48 h. Potency, µM (series often up to 46.1 µM), for inactives: top-dose re-replication activation, usual class: activators. 340,000 compounds, 1.8% hits. AID 624297; note: % of control where 0% means no effect; nearly all actives have a fitted effect of over 55% in size
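First, 250 cells per well were seeded. Next, compound or vehicle (23 nL) was pinned in, plates sat 48 hr at 37 C. Finally Hoechst was added for 40 min before fluorescence scanning.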
* = called active by the depositor; [ ] = remark or other dose. Unless noted, calls come from the whole dose curve; as a rule, active = well fitted curve in the direction sought with a large enough effect; inconclusive = small, poorly fitted or top-dose-only effect, or another doubt; inactive = no such curve, though single readings can be large; an effect the other way counts as inactive or inconclusive. Potency is the fitted concentration of half-maximal effect.

Results for CCCCCc1ccnc(CC(=O)c2ccc(OC)cc2)c1 ?
KB-3-1 cytotox: 23.1µM*; MCF10A rereplic: -14.0%; PINK1 modulator: -2.0%; KB-V1 MDR tox: inactive; SW480 rereplic: -10.0%

Results for CN(C)S(=O)(=O)c1cccc(CNCC2COc3ccccc3O2)c1 (configuration not stated) ?
KB-3-1 cytotox: inactive; MCF10A rereplic: 5.9%; PINK1 modulator: -1.6%; KB-V1 MDR tox: inactive; SW480 rereplic: 29.3%

How did Cc1cnc(C)c(-c2ccc3c(c2)CC(CNC(=O)Cc2c(C)[nH]c4ccccc24)O3)n1 (configuration not stated) do in these assays?
PINK1 modulator: -0.9%

How did C[C@@H]1CN([C@@H](C)CO)C(=O)CCCn2nncc2CO[C@H]1CN(C)C(=O)CCC(F)(F)F do in these assays?
KB-3-1 cytotox: inactive; PINK1 modulator: 0.5%; KB-V1 MDR tox: inactive

Results for O=C(Cc1ccc(Cl)cc1)Nc1ccc(SC(F)F)cc1 ?
KB-3-1 cytotox: inconclusive; MCF10A rereplic: inconclusive; PINK1 modulator: 18.5%; KB-V1 MDR tox: 20.6µM*; SW480 rereplic: -34.8%

Results for CN(C=O)c1cc([N+](=O)[O-])ccc1OCc1ccccc1 ?
KB-3-1 cytotox: inactive; MCF10A rereplic: inconclusive; PINK1 modulator: -4.3%; KB-V1 MDR tox: 18.4µM*; SW480 rereplic: -0.9%

What do the screens show for `CCn1c(SCC(=O)Nc2cccnc2Cl)nnc1-c1ccccc1`?
KB-3-1 cytotox: inactive; MCF10A rereplic: -0.9%; PINK1 modulator: inconclusive; KB-V1 MDR tox: 20.6µM*; SW480 rereplic: 5.3%

How did CCOc1ccccc1CNC(=O)c1ccc(NC(=O)N2CC(C)Sc3ccccc32)cc1 (configuration not stated) do in these assays?
KB-3-1 cytotox: inactive; PINK1 modulator: -1.5%; KB-V1 MDR tox: inconclusive

How did CC(C)c1ccc(N(CC(=O)Nc2ccc(S(=O)(=O)N3CCOCC3)cc2)S(C)(=O)=O)cc1 do in these assays?
KB-3-1 cytotox: inconclusive; MCF10A rereplic: 2.8%; PINK1 modulator: -0.1%; KB-V1 MDR tox: inactive; SW480 rereplic: 18.3%

What do the screens show for `CN(C)CCCNc1oc(/C=C/c2cccs2)nc1S(=O)(=O)c1ccccc1`?
KB-3-1 cytotox: inactive; MCF10A rereplic: inconclusive; PINK1 modulator: -0.2%; KB-V1 MDR tox: inactive; SW480 rereplic: 11.6µM*

How did CCOC(=O)C1CCN(CC(=O)N2CCCc3c2c(=O)oc2ccc(OCc4ccccc4)cc32)CC1 do in these assays?
KB-3-1 cytotox: inactive; PINK1 modulator: 1.6%; KB-V1 MDR tox: inactive

How did Nc1c(C(=O)c2ccccc2)oc2ccccc12 do in these assays?
KB-3-1 cytotox: inactive; MCF10A rereplic: 12.6µM*; PINK1 modulator: 4.6%; KB-V1 MDR tox: inactive; SW480 rereplic: inconclusive

Results for CCN(CC)C1Oc2cc3c(cc2C(c2cc(OC)c(OC)c(OC)c2)C1C)OCO3 (configuration not stated) ?
KB-3-1 cytotox: 1.16µM*; MCF10A rereplic: 1.46µM*; PINK1 modulator: 5.2%; KB-V1 MDR tox: inconclusive; SW480 rereplic: inconclusive

Results for Cc1ccccc1OCCC(=O)Nc1cccc(S(=O)(=O)Nc2ccccc2Cl)c1 ?
KB-3-1 cytotox: inconclusive; MCF10A rereplic: inconclusive; PINK1 modulator: -0.3%; KB-V1 MDR tox: 11.6µM*; SW480 rereplic: 4.7%

Results for COc1cccc(-c2cc(C(=O)NCC3CCCO3)c3ccccc3n2)c1 (configuration not stated) ?
KB-3-1 cytotox: inactive; MCF10A rereplic: 13.7%; PINK1 modulator: 3.1%; KB-V1 MDR tox: 11.6µM*; SW480 rereplic: -48.2%

What do the screens show for `C=CCc1c(C)nc2nc(SCC(=O)Nc3ccc(OCC)cc3)nn2c1C`?
PINK1 modulator: 0.2%

What do the screens show for `CCOc1ccc(S(=O)(=O)NCc2ccccn2)cc1NC(=O)c1ccccc1`?
KB-3-1 cytotox: 2.31µM*; MCF10A rereplic: inconclusive; PINK1 modulator: 11.9%; KB-V1 MDR tox: 6.51µM*; SW480 rereplic: inconclusive

Results for COCC1CCCN(Cc2ccc3c(c2)CN(C(=O)c2sc(C)nc2C)CCO3)C1 (configuration not stated) ?
PINK1 modulator: -0.5%

What do the screens show for `Cn1nc(-c2ccccc2)c(CO)c1Oc1cccc(C(F)(F)F)c1`?
KB-3-1 cytotox: inactive; MCF10A rereplic: 4.7%; PINK1 modulator: 1.4%; KB-V1 MDR tox: inactive; SW480 rereplic: -0.8%

Results for Cc1ccc(NC(=O)CCC(=O)Nc2nnc(C3CCCCC3)s2)cc1 ?
KB-3-1 cytotox: inactive; MCF10A rereplic: -15.8%; PINK1 modulator: 1.3%; KB-V1 MDR tox: inconclusive; SW480 rereplic: inconclusive

Results for N#CCCn1cc(C=C(C#N)C#N)c(-c2ccc(Cl)cc2)n1 ?
KB-3-1 cytotox: inactive; MCF10A rereplic: 3.66µM*; PINK1 modulator: -0.9%; KB-V1 MDR tox: inactive; SW480 rereplic: inconclusive

What do the screens show for `COc1ccc(S(=O)(=O)N(CCc2ccccc2)CC(=O)N/N=C/c2ccc3c(c2)OCO3)cc1`?
KB-3-1 cytotox: inconclusive; MCF10A rereplic: 1.2%; PINK1 modulator: 3.3%; KB-V1 MDR tox: 4.61µM*; SW480 rereplic: inconclusive

How did CCC(C)c1ccc(NC(=O)C2CC3CCC2C3)cc1 (configuration not stated) do in these assays?
KB-3-1 cytotox: inactive; MCF10A rereplic: 7.31µM*; PINK1 modulator: 29.2%; KB-V1 MDR tox: inactive; SW480 rereplic: inconclusive

How did NC(=O)C1CCN(Cc2nc3cc(Cl)ccc3c(=O)[nH]2)CC1 do in these assays?
KB-3-1 cytotox: inconclusive; MCF10A rereplic: 20.6µM*; PINK1 modulator: -1.9%; KB-V1 MDR tox: inactive; SW480 rereplic: -0.2%

What do the screens show for `CCCCCC[n+]1ccccc1/C=C/c1ccc(N(C)C)cc1`?
KB-3-1 cytotox: inconclusive; PINK1 modulator: inconclusive; KB-V1 MDR tox: inactive

How did Cc1ccc(NS(=O)(=O)c2cc([N+](=O)[O-])ccc2NNC(=S)Nc2cc(C)ccc2C)c(C)c1 do in these assays?
KB-3-1 cytotox: 20.6µM*; MCF10A rereplic: inconclusive; PINK1 modulator: inconclusive; KB-V1 MDR tox: 2.91µM*; SW480 rereplic: inconclusive

Results for CN1CCN(c2ccc([N+](=O)[O-])cc2C(=O)N2CCCCC2)CC1 ?
KB-3-1 cytotox: inactive; MCF10A rereplic: 18.9%; PINK1 modulator: 1.8%; KB-V1 MDR tox: inactive; SW480 rereplic: 0.7%

How did Cc1cccc2cc3c(N)c(C#N)sc3nc12 do in these assays?
KB-3-1 cytotox: inconclusive; MCF10A rereplic: inconclusive; PINK1 modulator: -1.8%; KB-V1 MDR tox: 1.46µM*; SW480 rereplic: inconclusive

How did COc1ccc(NC(=O)C2(C)Cc3c(-c4ccc(N(C)C)cc4)ccnc3O2)cc1OC (configuration not stated) do in these assays?
KB-3-1 cytotox: inactive; PINK1 modulator: 4.1%; KB-V1 MDR tox: inactive

How did COc1cccc(Cn2c(=O)c(-c3cccs3)nc3cnc(Nc4cccc(OC)c4)nc32)c1 do in these assays?
PINK1 modulator: 8.4%

Screens: PubChem, National Center for Advancing Translational Sciences (NCATS)
